Drawing on PubChem BioAssay (NCATS), this text covers outcome and Potency for 7 compounds.

Inconclusive results are not listed. Entries that show only a call come without a potency. Active and inactive are the calls of the source. Calls come from the whole dose curve; as a rule, active = well fitted curve in the direction sought with a large enough effect; inconclusive = small, poorly fitted or top-dose-only effect, or another doubt; inactive = no such curve, though single readings can be large; an effect the other way counts as inactive or inconclusive.

Chain of Furin (Homo sapiens) (P09958 whole entry, looked up): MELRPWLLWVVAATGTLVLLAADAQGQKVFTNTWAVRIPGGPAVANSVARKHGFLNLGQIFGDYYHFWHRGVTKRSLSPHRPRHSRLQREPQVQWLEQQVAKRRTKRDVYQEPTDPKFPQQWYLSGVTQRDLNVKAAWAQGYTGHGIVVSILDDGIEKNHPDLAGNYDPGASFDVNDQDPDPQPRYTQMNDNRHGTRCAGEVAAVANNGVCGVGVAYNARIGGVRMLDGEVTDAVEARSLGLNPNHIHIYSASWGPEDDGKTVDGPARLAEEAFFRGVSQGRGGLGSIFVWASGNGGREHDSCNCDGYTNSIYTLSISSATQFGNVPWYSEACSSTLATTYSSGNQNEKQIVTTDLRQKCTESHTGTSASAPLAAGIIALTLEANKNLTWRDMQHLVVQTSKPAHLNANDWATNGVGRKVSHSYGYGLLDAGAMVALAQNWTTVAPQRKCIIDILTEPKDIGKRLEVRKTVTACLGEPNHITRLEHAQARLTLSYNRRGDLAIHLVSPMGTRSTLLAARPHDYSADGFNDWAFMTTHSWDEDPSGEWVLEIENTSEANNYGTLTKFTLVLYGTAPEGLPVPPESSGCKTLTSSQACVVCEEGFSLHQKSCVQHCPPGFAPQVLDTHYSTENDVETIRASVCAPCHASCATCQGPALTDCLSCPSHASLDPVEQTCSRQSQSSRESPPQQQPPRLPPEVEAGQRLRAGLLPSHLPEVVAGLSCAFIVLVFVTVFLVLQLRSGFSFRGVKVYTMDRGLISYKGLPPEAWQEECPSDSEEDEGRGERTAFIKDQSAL

Test system in the first assay: not listed separately
The assay can be described thus: qHTS of pediatric cancer cell lines to identify multiple opportunities for drug repurposing: Confirmatory screen for SK-N-SH cells (AID 1347129).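 Note: cells exposed to compound for 48 h before viability read; nearly all actives have a fitted effect of over 60% in size.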 The conditions noted are these: SK-N-SH neuroblastoma cell viability; series mostly up to 46.1 µM. The gist of the method:
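Viability after 48 h compound treatment at 37C, 500-1,000 cells/well, read as ATP luminescence with CellTiter-Glo. Primary screens used 11-point (MIPE, 0.78 nM-46 µM) or 8-point (NPC, 0.59 nM-46 µM) final concentrations; follow-up screens used 11-point dilutions.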
(qHTS replaces the single test concentration by a dilution series.)
In the case of `COc1cc(C(=O)NCCCCCC(=O)O)cc(OC)c1OC`, the outcome was inactive.

Take `CC(=O)OCC(=O)[C@@]1(O)CC[C@H]2[C@@H]3CCC4=CC(=O)C=C[C@]4(C)[C@@]3(F)[C@@H](O)C[C@@]21C`: the compound was called inactive.

For the compound `O=C(Cn1ccnc1[N+](=O)[O-])NCc1ccccc1`, the compound was classed as inactive.

The next assay concerns the target Furin (Homo sapiens) (UniProt P09958). The assay can be described thus: Furin counterscreen qHTS for Zika virus inhibitors (AID 1347149). Note: nearly all actives have a fitted effect of over 70% in size. Note: potency is the fitted concentration of half-maximal effect. To be noted: furin enzymatic counterscreen, fluorogenic substrate; series mostly up to 114 µM. An excerpt: Avindra Nath, Ph.D., National Institute of Neurological Disorders and Stroke (NINDS), Bethesda, MD
Radhakrishnan Padmanabhan, Ph.D., Georgetown University (GU), Washington D.C.
Zika Virus causes congenital defects, including microcephaly and is associated with Guillain-Barre syndrome, eningoencephalitis and myelitis in infected adult. […] Using a target-based approach, we hope to establish a screening paradigm to uncover novel, cell-active NS2B-NS3 protease (Zika Virus) specific inhibitors from NCATS' collection of small molecules using qHTS.
Four assay panel was created to identify potential Zika Virus inhibitors. Namely, (1) GU unlinked NS2B-NS3 AMC tagged protease qHTS, (2) GU unlinked NS2B-NS3 Rhodamine tagged protease qHTS, (3) NINDS linked NS2B-NS3 AMC tagged protease qHTS, (4) NINDS linked NS2B-NS3 Rhodamine tagged protease qHTS. Active compounds were re-acquired and re-screened to confirm inhibition. Inhibitors were further screened against various confirmatory and counterscreens in dose response format.
Early Translation Branch (ETB)
National Center for Advancing Translational Sciences (NCATS), Rockville, MD
National Institute of Health (NIH), Bethesda, Maryland
1536-well Furin BOC-RVRR-AMC Protocol:
Human recombinant Furin Serine Protease was purchased from Peprotech (catalog #450-47; full length; Rocky Hill, NJ). Briefly, 3 microL of enzyme (final concentrations of 5 nM), in assay buffer (100 mM HEPES pH 7.0, 1 mM CaCl2 with 0.01% Triton X-100) were dispensed into a 1,536-well solid-bottom black plate (Greiner Bio One, Monroe, NC). […] Plates were then read immediately on a ViewLux High-throughput CCD imager (PerkinElmer, Waltham, MA) equipped with standard UV fluorescence optics (340(30) nm excitation, 450(20) nm emission), then incubated (37C, protected from light) for 15 or 30 minutes (~9% conversion). The change in fluorescence intensity over the 15-minute reaction period was normalized against no-inhibitor and no-enzyme controls and the resulting percent inhibition data were fitted to a 4-parameter Hill equation. […]
A general note: The purpose of a counterscreen is to sort out artefacts and off-target activity.
Consider `CN1C[C@@H]2C[C@H]1CN2c1cc2c(cc1F)c(=O)c(C(=O)O)cn2C1CC1`, for which the Potency was 9.41 µM (active).

As to `O=C(O)[C@@H]1[C@H]2C[C@H]3c4[nH]c5ccccc5c4CCN3C[C@@H]2CC[C@@H]1O`, the Potency is 21.5 µM (active).

As for `COc1ccccc1Oc1c(NS(=O)(=O)c2ccc(C(C)(C)C)cc2)nc(-c2ncccn2)nc1OCCO`, the Potency result is “inactive”.

For a further assay, the system named is Zika virus NS2B-NS3 protease (unlinked complex). The assay can be described thus: Confirmatory screen GU AMC qHTS for Zika virus inhibitors (AID 1347153).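 For Potency: enzyme at 25 nM with substrate at 10 µM below its Km of 18.3 µM; potency is the fitted concentration of half-maximal effect.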 Note: nearly all actives have a fitted effect of over 70% in size. The conditions noted are these: Recombinant NS2B-NS3 protease, AMC substrate fluorescence; series mostly up to 57.1 µM. A digest of the protocol: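 Compounds were preincubated 15 min at room temperature with 25 nM noncovalent NS2B-NS3 protease at pH 8.0; AMC substrate added at 10 microM and 15-min fluorescence gain (340/450 nm) converted to percent inhibition, fitted 4-parameter.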
Consider `CN1C[C@@H]2C[C@H]1CN2c1cc2c(cc1F)c(=O)c(C(=O)O)cn2C1CC1`, for which the Potency was 16.7 µM (active).

Turning to `O=C(O)[C@@H]1[C@H]2C[C@H]3c4[nH]c5ccccc5c4CCN3C[C@@H]2CC[C@@H]1O`, the Potency entry was “inactive”.

For `O=C(O)Cn1c(C(=O)Nc2nc(-c3ccccc3Cl)cs2)cc2ccccc21`, the Potency was 24.1 µM (active).
